Z-score and composite z-score data for twelve compounds are collected here from PubChem BioAssay.

Assay [1] can be described thus: E. coli DRC41 culture turbidity changes, primary screen, E. coli filamentation inducer project, strain DRC41, OD650, 48 h (AID 1152).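 Note: E. coli MC1000 strain DRC41 lacking acrAB efflux pump and sulA.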 Particulars: E. coli DRC41 (acrAB sulA), higher = more signal, called active from +8 up or from −8 down.
Assay [2] is described as follows: small-molecule binders of probe aLefty1, primary screen, biochemical, small-molecule microarray, 635/667 nm fluorescence (AID 1153).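 Note: score merges spot fluorescence with signal-to-noise ratio from the scanned slide images.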 As to conditions: higher = more signal.
Assay [3] is described as follows: PSAC antagonists in infected red cells, primary screen, cell-based, P. falciparum Indochina, OD700, 1 h (AID 1154). As to conditions: P. falciparum Indochina infected RBC osmotic lysis, higher = more signal, called active from +8 up or from −8 down.
Assay [4] is described as follows: PSAC antagonists in infected red cells, primary screen, cell-based, P. falciparum Indochina, OD700, 2 h (AID 1155).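 Note: lysis reports solute entry through the parasite surface anion channel PSAC; channel blockers reduce lysis of infected cells.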 Particulars: P. falciparum Indochina infected erythrocytes, osmotic lysis OD700; higher = more signal, called active from +8 up or from −8 down.
Assay [5] is described as follows: osmotic lysis modulators in infected erythrocytes, primary screen, PSAC antagonist project, cell-based, P. falciparum Indochina, OD700, 3 h (AID 1156). As to conditions: higher = more signal, called active from +8 up or from −8 down.
A short description of assay [6]: PSAC antagonists in infected red cells, primary screen, cell-based, P. falciparum Indochina, OD700, 18 h (AID 1157). Particulars: P. falciparum Indochina infected erythrocytes, osmotic lysis OD700, 18 h; higher = more signal, called active from +8 up or from −8 down.
Assay [7] in a line: modulators of S6 phosphorylation in cells, primary screen, cell-based, A549, cytoblot, luminescence, serum-stimulated (AID 1158).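 Note: serum-stimulated A549 lung adenocarcinoma cells; signal is phosphorylated S6 detected by cytoblot immunostaining with HRP secondary.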 Particulars: A549 phospho-S6 cytoblot, 5 h, higher = more signal.
The target of assay [8] is NADPH oxidase 2 (Homo sapiens) (UniProt P04839). Briefly: NOX2-dependent H2O2 signal modulators, primary screen, NOX inhibitor project, cell-based, HEK293-NOX2, PMA-stimulated, Amplex Red fluorescence (AID 1159). Note: test concentration not given here. Particulars: 45 min, higher = more signal, called active from +8 up or from −8 down.
The target in assay [9] is NADPH oxidase 4 (Homo sapiens) (UniProt Q9NPH5). Kind of assay: NOX4-dependent H2O2 signal modulators, primary screen, NOX inhibitor project, cell-based, HEK293-NOX4, tetracycline-induced, Amplex Red fluorescence (AID 1160). Particulars: 45 min, higher = more signal, called active from +8 up or from −8 down.
The target in assay [10] is NADPH oxidase 5 (Homo sapiens) (UniProt Q96PH1). Kind of assay: NOX5-dependent H2O2 signal modulators, primary screen, NOX inhibitor project, cell-based, HEK293-NOX5, Amplex Red fluorescence (AID 1161). Particulars: HEK293-NOX5, ionomycin, 45 min, higher = more signal.

Active and inactive are the calls of the source.

NADPH oxidase 2 (Homo sapiens), sequence (P04839 whole entry, looked up): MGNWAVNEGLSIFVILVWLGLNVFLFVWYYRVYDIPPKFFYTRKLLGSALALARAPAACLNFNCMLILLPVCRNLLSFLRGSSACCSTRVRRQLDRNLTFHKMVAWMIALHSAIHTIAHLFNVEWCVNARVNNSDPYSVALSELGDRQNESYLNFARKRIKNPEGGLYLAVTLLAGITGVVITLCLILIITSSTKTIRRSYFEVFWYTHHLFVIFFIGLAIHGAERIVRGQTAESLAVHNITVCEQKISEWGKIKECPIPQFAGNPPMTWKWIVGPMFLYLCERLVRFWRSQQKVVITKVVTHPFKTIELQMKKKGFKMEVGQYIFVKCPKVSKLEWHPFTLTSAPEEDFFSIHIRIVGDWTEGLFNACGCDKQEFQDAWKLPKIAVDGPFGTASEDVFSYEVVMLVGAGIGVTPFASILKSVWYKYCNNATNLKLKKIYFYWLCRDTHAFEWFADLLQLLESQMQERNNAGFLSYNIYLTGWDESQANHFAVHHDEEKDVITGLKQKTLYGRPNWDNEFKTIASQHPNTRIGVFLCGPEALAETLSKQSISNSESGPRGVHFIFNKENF
NADPH oxidase 5 (Homo sapiens), sequence (Q96PH1 whole entry, looked up): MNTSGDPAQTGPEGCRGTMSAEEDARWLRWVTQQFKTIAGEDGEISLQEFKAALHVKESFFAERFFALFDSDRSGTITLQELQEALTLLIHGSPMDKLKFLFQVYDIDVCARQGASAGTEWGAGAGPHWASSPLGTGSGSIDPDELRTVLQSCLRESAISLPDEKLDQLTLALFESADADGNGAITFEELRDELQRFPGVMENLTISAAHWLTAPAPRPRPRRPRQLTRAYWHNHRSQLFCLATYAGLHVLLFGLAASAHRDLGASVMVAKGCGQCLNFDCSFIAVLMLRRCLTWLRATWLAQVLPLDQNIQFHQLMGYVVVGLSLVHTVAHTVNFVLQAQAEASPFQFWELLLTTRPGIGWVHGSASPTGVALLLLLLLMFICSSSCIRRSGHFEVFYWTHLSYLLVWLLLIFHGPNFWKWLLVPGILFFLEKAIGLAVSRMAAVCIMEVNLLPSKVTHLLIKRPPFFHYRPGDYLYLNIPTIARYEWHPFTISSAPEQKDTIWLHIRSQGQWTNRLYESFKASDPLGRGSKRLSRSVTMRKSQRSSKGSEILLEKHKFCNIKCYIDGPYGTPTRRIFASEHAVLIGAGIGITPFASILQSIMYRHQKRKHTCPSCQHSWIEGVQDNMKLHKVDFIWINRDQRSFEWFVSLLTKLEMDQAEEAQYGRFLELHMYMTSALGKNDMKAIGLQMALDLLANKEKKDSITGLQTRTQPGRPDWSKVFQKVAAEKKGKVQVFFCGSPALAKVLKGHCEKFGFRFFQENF
NADPH oxidase 4 (Homo sapiens), sequence (Q9NPH5 whole entry, looked up): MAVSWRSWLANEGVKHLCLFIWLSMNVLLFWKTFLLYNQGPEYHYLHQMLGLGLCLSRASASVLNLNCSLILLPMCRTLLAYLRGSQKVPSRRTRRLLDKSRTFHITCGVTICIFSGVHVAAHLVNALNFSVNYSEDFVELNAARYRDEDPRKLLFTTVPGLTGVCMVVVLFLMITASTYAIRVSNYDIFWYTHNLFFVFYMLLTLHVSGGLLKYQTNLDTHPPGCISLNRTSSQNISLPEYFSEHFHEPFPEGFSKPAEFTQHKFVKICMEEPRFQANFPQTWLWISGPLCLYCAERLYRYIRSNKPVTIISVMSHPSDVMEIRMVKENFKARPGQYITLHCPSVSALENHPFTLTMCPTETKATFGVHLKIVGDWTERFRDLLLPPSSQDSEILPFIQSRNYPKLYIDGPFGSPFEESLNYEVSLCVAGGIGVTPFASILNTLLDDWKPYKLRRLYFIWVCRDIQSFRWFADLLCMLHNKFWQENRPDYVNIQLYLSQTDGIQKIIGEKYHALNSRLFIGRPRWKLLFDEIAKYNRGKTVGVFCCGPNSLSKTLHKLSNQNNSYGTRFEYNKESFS

On to `CC[C@@H]1C=C(C(=O)O)[C@H](c2ccccc2)N1S(=O)(=O)c1ccc([N+](=O)[O-])cc1`, for which the z-score in assay [1] was -3.21 (inactive); in [3] it was 1.3 (inactive); in assay [4], 1.01 (inactive); in [5], 0.751 (inactive); in assay [6] it was 1.15 (inactive); in assay [7], -0.37. Further, the z-score in assay [8] was 0.325 (inactive); in [9] it was -0.0428 (inactive); in assay [10] it was -0.526. In assay [2], this compound came in with a composite z-score of -0.405.

Regarding `CCOC(=O)C[C@H]1[C@H](OC(=O)Cc2ccc3c(c2)OCO3)[C@@H](NC(=O)c2ccc3ccccc3c2)c2cc(OCCCO)ccc2N1C(=O)Cc1ccc(OC)cc1`, the z-score in assay [1] is 2.54 (inactive); in assay [3] it was 18 (active); in assay [4], 2.41 (inactive); in assay [5] it was -1.47 (inactive); in assay [6], -0.15 (inactive); in assay [7], 2.6. The z-score in assay [8] was -0.629 (inactive); in assay [9], 0.799 (inactive); in assay [10], 1.08. This compound displayed a composite z-score in assay [2] of -0.0626.

As for `CCOC(=O)[C@H]1C/C=C/C[C@H](C(=O)OCC)C(=O)O[C@H]2[C@@H](OC)O[C@H](CO)[C@@H](OC(=O)Nc3ccc(Br)cc3)[C@@H]2OC1=O`, the z-score was 2.32 (inactive) in [1]; 5.41 (inactive) in [3]; 1.8 (inactive) in [4]; -3.28 (inactive) in [5]; 0.412 (inactive) in [6]; 1.5 in [7]. Besides, the z-score in assay [8] is -0.611 (inactive); in assay [9], -0.759 (inactive); in [10], 1.63. The same compound displayed a composite z-score in assay [2] of 0.0606.

Consider `COC(=O)C1=CC(c2ccc(CO)cc2)=CC(c2cccs2)N(Cc2cccc(OC(F)(F)F)c2)C=C1C(=O)OC` (stereo not given), for which the z-score in assay [1] was -1.66 (inactive); in assay [3], 10.9 (active); in assay [4], 1.87 (inactive); in assay [5] it was 0.615 (inactive); in [6], 1.43 (inactive); in assay [7], -0.264. For the same compound, the z-score in assay [8] was -1.76 (inactive); in [9], -1.96 (inactive); in assay [10], -2.87. Besides, the composite z-score in assay [2] was 0.641.

`C=C(CCCC)C(=O)CC[C@@H](OC(=O)c1cccnc1)c1cccc(OCCO)c1`: the z-score in assay [1] is 0.381 (inactive); in [3] it was 26.7 (active); in assay [4], 13.1 (active); in assay [5] it was 1.28 (inactive); in [6] it was 1.14 (inactive); in assay [7], -0.712. The z-score is 0.849 (inactive) in assay [8], 0.849 (inactive) in assay [9] and -1.41 in [10]. The compound also had a composite z-score in [2] of -0.0954.

Take `CC(C)(C)OC(=O)CC[C@@]1(C(=O)NCc2ccccc2)N=C(c2ccc(OCCCO)cc2)O[C@@H]1c1ccccc1`: the z-score was 1.9 (inactive) in assay [1]; 23.9 (active) in assay [3]; 11.3 (active) in assay [4]; 1.61 (inactive) in [5]; 1.7 (inactive) in [6]; 3.43 in [7]. Moreover, the z-score in assay [8] was -1.25 (inactive); in assay [9] it was 0.596 (inactive); in [10], -0.58. The compound also registered a composite z-score in assay [2] of 0.736.

With `CO[C@H]1O[C@H](CO)[C@@H](OC(=O)Nc2ccc3c(c2)OCO3)[C@H](OC(=O)Nc2ccccc2)[C@@H]1OC(=O)Nc1ccccc1`, the z-score in [1] is -1.51 (inactive); in assay [3], 7.77 (inactive); in assay [4], 0.903 (inactive); in [5], -0.33 (inactive); in assay [6], 0.717 (inactive); in assay [7], 0.342. Moreover, the z-score in assay [8] is 1.07 (inactive); in assay [9] it was -0.393 (inactive); in assay [10], -0.675. In assay [2], this compound displayed a composite z-score of 0.121.

As to `CO[C@H]1COC(=O)[C@H](C)COC(=O)[C@H](Cc2ccccc2)NC(=O)CC=C[C@H]1C`, the z-score in assay [1] was 0.261 (inactive); in [3], 0.341 (inactive); in [4] it was -1.39 (inactive); in assay [5], 0.743 (inactive); in [6] it was -1.83 (inactive); in assay [7], 0.376. Besides, the z-score in assay [8] was -0.823 (inactive); in assay [9] it was 0.901 (inactive); in assay [10], -0.0208. For the same compound, in assay [2], the composite z-score was found to be 0.351.

Consider `O=C/C=C/c1ccccc1Cl`, for which the z-score in assay [1] is 2.11 (inactive); in assay [3], 0.159 (inactive); in assay [4] it was 0.282 (inactive); in [5], -2.03 (inactive); in assay [6], 0.206 (inactive); in assay [7] it was 1.11. The z-score in assay [8] is -0.129 (inactive); in [9], -0.729 (inactive); in assay [10] it was 1.38. Further, the composite z-score in [2] was -0.191.

In the case of `CCOC(=O)C1=CCC(c2cccc3ccccc23)N(S(=O)(=O)c2ccc(C)cc2)C1` (stereo not given), the z-score in assay [1] was -0.894 (inactive); in assay [3], 1.49 (inactive); in assay [4] it was 0.902 (inactive); in [5], -1.54 (inactive); in assay [6] it was 0.411 (inactive); in assay [7], -0.415. Moreover, the z-score is 1.42 (inactive) in [8], 1.17 (inactive) in assay [9] and 1.49 in assay [10]. Moreover, the composite z-score in [2] is 0.071.

On to `COC(=O)C1=C(C)N(Cc2ccccc2)c2c(C(=O)OC)c(C(=O)OC)c(C(=O)OC)c(=O)n2[C@@H]1c1ccccc1`, for which the z-score is 0.199 (inactive) in assay [1]; 0.294 (inactive) in assay [3]; -1.61 (inactive) in assay [4]; 0.012 (inactive) in assay [5]; -1.45 (inactive) in [6]; 0.715 in [7]. Further, the z-score in assay [8] was 1.74 (inactive); in assay [9], 0.873 (inactive); in [10], -0.0758. This compound returned a composite z-score in assay [2] of -0.0186.

Take `CO[C@@H]1COC(=O)[C@H](C)NC(=O)CC=C[C@@H](C)[C@H](OC)COC(=O)[C@H](C)NC(=O)CC=C[C@H]1C`: the z-score is 1.02 (inactive) in assay [1]; 0.174 (inactive) in [3]; 0.551 (inactive) in assay [4]; 0.0076 (inactive) in [5]; 0.108 (inactive) in [6]; 0.298 in [7]. The z-score in assay [8] was 0.319 (inactive); in assay [9] it was 0.114 (inactive); in [10] it was 0.976. Further, in assay [2], the composite z-score was -0.0984.
